From PubChem BioAssay (Tox21)
Several values for one entry are separate records, joined by “and”; a condition that tells them apart may be missing. Equal values may be shown once. Records with an inconclusive call do not appear. Entries that show only a call come without a potency. Activity calls are given as the source filed them. Calls follow the shape of the dose curve; as a rule, active = well fitted cell-killing curve with a large enough effect in the repeat runs; inconclusive = weak or mixed curves; inactive = no such curve, though single readings can be large or run the other way.

Experiment: qHTS assay for identifying genotoxic compounds that show differential cytotoxicity against isogenic chicken DT40 cell lines with known DNA damage response pathways - Rad54/Ku70 mutant cell line (AID 743015); also: nearly all actives have a fitted effect of over 60% in size
Conditions: DT40 Rad54/Ku70 mutant viability, CellTiter-Glo, 40 h; series mostly up to 66.8 µM; activity change, negative = cytotoxicity: at the top concentration
Text: National Center for Advancing Translational Sciences [NCATS]
NIH Chemical Genomics Center [NCGC]
U.S. Environmental Protection Agency [EPA]
National Institutes of Environmental Health Sciences [NIEHS]
National Toxicology Program [NTP]
U.S. Food and Drug Administration [FDA]
DNA repair pathways play a critical role in cellular homeostasis by repairing DNA damage induced by endogenous processes and xenobiotics. Isogenic chicken DT40 cell lines deficient in different DNA repair pathways can be used to identify genotoxic compounds and aid in characterizing the nature of the DNA damage induced. Two DNA repair-deficient cell lines with disrupted genes, Rad54/Ku70 or Rev3, were used to screen the Tox21 10K compound library. Possible genotoxicity was based on the presence of a significant increase in cytotoxicity in one or more of the DNA repair-deficient cell lines compared to that observed in the parental DNA repair-proficient cell line. CellTiter Glo viability assay (Promega, Madison, WI) was used to measure cell viability in these cells after compound treatment. This assay includes the data from the Rad54/Ku70 mutant cell line.
Tox21 Assay Protocol Summary:
300 DT40 mutant cells in 5 uL/well were dispensed into white, solid-bottom 1536-well plates using a Multidrop Combi (ThermoFisher Scientific, Waltham, MA) dispenser. After the assay plates were incubated at 37 C/5% CO2 for approximately 0.5 hour, 23 nL of compounds dissolved in DMSO, positive controls or DMSO only was transferred into the assay plate by a pintool work station (Kalypsys, San Diego, CA). The assay plates were incubated at 37 C/5% CO2 for 40 hours. After 5 uL per well of CellTiter-Glo reagent was added into each well of the assay plates, the plates were incubated for 30 min at room temperature and the luminescence intensity of the plates was measured using a ViewLux (PerkinElmer, Shelton, CT) plate reader.
Potency is read from the fitted curve at half-maximal effect.

| Structure (SMILES) | Potency | activity change, negative = cytotoxicity |
| --- | --- | --- |
| Nc1ccc(Br)cc1 | inactive | – |
| CC(C)N1C(=O)c2ccccc2NS1(=O)=O | inactive | – |
| CCCN(CCC)c1c([N+](=O)[O-])cc(C(F)(F)F)cc1[N+](=O)[O-] | inactive | – |
| Cc1cc(Cl)ccc1O | – | 8.16% (inactive) |
| Cc1cccc([N+](=O)[O-])c1 | inactive | – |
| CCC[N+](=O)[O-] | inactive | – |
| CC(Oc1ccc(Cl)cc1Cl)C(=O)O (stereo not given) | inactive | – |
| CC(C)C1(C)N=C(c2nc3ccccc3cc2C(=O)O)NC1=O (stereo not given) | inactive | – |
| Nc1ccc(Cc2ccc(N)cc2)cc1 | inactive | – |
| CCCCCCCCCCCC#N | inactive | – |
| Nc1ccccc1C(=O)O | inactive | – |
| c1ccc2c(c1)Oc1ccccc1O2 | inactive | – |
| CN=C=S | inactive | – |
| CC(C)OC(=O)Nc1cccc(Cl)c1 | – | -20.2% (inactive) |
| CC(=O)C=C(C)C | inactive | – |
| Clc1ccccc1Cl | inactive | – |
| Cc1ccc(N)cc1N | 17.2 µM (active) | – |
| C[C@]12CC[C@H]3[C@@H](CC[C@@]45O[C@@H]4C(O)=C(C#N)C[C@]35C)[C@@H]1CC[C@@H]2O | 30.6 µM (active) | – |
| Cc1[nH]c(=O)n(C(C)(C)C)c(=O)c1Cl | inactive | – |
| O=C(O)c1ccccn1 | inactive | – |

| Structure (SMILES) | Potency | activity change, negative = cytotoxicity |
| --- | --- | --- |
| O=NN1CCCC1 | inactive | – |
| O=C1CCCN1 | inactive | – |
| CCOP(OCC)OCC | – | -0.642% (inactive) |
| CN(C)CCO | inactive | – |
| c1ccc(OP(Oc2ccccc2)Oc2ccccc2)cc1 | inactive | – |
| CC(C)C#N | inactive | – |
| C1CC2OC2CC1C1CO1 (stereo not given) | inactive | – |
| OCCN(CCO)CCO | inactive | – |
| O=Cc1cccc(Oc2ccccc2)c1 | – | 3.33% (inactive) |
| O=c1[nH]c(=O)[nH]c(=O)[nH]1 | inactive | – |
| CCCCN(CC)C(=O)SCCC | inactive | – |
| CCCCCCCCCl | inactive | – |
| COC(=O)c1ccccc1C(=O)OC | inactive | – |
| C1CN2CCN1CC2 | inactive | – |
| COC(=O)NS(=O)(=O)c1ccc(N)cc1 | inactive | – |
| CCOP(=S)(OCC)Oc1cnc2ccccc2n1 | 27.3 µM (active) | – |
| CCCC1COC(Cn2cncn2)(c2ccc(Cl)cc2Cl)O1 (stereo not given) | 55.5 µM (active) and 17.2 µM (active) | – |
| CC1C=[C-]C=C1.[C-]#[O+].[C-]#[O+].[C-]#[O+].[Mn] | – | -15.3% (inactive) |
| CCCN(CCC)N=O | inactive | – |
| NCCc1ccc(O)cc1 | inactive | – |
